# Reference: PubChem BioAssay (Tox21)
# Several values for one entry are separate records, joined by “and”; a condition that tells them apart may be missing. Equal entries are not always repeated. Records with an inconclusive call do not appear. Where a call stands in place of a potency, no number is given. Where a structure was tested more than once in an assay, its records may differ in their call. Activity calls are given as the source filed them. Unless noted, the call rests on the fitted dose curve; in most records, active means well fitted curve in the direction sought with a large enough effect in the repeat runs; inconclusive means weak or mixed curves; inactive means no such curve, though single readings can be large; an effect the other way counts as inactive or inconclusive.
# Tests used:
# [1] = qHTS assay to identify small molecule antagonists of the androgen receptor (AR) signaling pathway using the MDA cell line in the presence of 0.5 nM R1881 - cell viability counter screen (AID 1259242); further: nearly all actives have a fitted effect of over 45% in size
# Method in brief: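 Live-cell protease activity was measured by CellTiter-Fluor fluorescence after 30 min. Before that, MDA-kb2 MMTV-luciferase cells had 16 hr at 37C without CO2, exposed to test compounds and 0.5 nM R1881 final.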
# [2] = biological target: Estrogen receptor (Homo sapiens) (UniProt P03372); assay: qHTS assay to identify small molecule antagonists of the estrogen receptor alpha (ER-alpha) signaling pathway using the BG1 cell line in the presence of 0.1 nM 17-beta-estradiol (AID 1259244); further: nearly all actives have a fitted effect of over 50% in size
# Sequence of Estrogen receptor (Homo sapiens) (P03372 whole entry, looked up): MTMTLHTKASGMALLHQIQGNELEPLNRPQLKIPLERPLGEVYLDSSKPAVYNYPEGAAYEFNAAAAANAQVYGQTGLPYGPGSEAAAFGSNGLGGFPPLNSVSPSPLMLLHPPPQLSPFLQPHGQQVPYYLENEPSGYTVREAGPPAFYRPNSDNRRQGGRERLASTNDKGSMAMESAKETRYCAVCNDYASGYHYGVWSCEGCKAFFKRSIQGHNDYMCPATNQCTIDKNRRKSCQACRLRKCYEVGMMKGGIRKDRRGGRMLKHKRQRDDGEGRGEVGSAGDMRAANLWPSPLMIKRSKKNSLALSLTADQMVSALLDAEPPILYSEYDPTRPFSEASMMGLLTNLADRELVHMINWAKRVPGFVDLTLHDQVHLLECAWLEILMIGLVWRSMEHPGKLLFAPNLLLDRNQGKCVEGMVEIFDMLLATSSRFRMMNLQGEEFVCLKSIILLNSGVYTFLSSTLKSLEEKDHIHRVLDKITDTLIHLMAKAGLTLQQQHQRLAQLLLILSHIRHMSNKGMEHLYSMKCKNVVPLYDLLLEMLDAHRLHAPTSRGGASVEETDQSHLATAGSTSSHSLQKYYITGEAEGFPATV
# Method in brief: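 Luciferase luminescence (ONE-Glo, 30 min at room temperature) was read after 22 hr at 37C exposure to compounds plus 17beta-estradiol at 0.1 nM final. Cells were VM7Luc4E2 with endogenous ER-alpha and an ERE-driven luciferase, pre-cultured 5 days in hormone-depleted medium.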
# [3] = qHTS assay to identify small molecule phospholipidosis (PLD) inducers (AID 1259344; active means well fitted curve in the direction sought with a large enough effect; an effect the other way counts as inactive or inconclusive)
# Method in brief: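 Phospholipid accumulation was scored by imaging: fixed, Hoechst-counterstained HepG2 cells stained with LipidTOX Red after 24 h compound exposure at 37 C. Read-outs were pit count and pit intensity per well or per cell, with amiodarone and DMSO controls.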
# [4] = qHTS assay to identify small molecule HDAC inhibitors (AID 1259364); further: top concentration of the series differs between compounds; nearly all actives have a fitted effect of over 45% in size
# Method in brief: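 Luminescence read after 30 min room-temperature HDAC-Glo incubation measures cellular class I/II HDAC activity. Compounds were applied for 2 hr at 37 C to HCT-116 wild-type cells seeded the day before.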
# [5] = qHTS assay to identify small molecule agonists of the sonic hedgehog signaling (Shh) pathway - cell viability counter screen (AID 1259366); further: nearly all actives have a fitted effect of over 50% in size; further: potency means the concentration at half of the fitted maximal effect
# Method in brief: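 Same-well cytotoxicity read. Gli1-Luc reporter 3T3 cells; compounds 24hr, 37C/5% CO2; CellTiter-Fluor fluorescence.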
# [6] = qHTS assay to identify small molecule agonists of the sonic hedgehog signaling (Shh) pathway (AID 1259368; calls by dose curve;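 further: NIH/3T3-derived 3T3Gli1-Luc cells carrying a stable Gli1-driven firefly luciferase reporter; series mostly up to about 92 µM; nearly all actives have a fitted effect of over 15% in size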)
# Method in brief: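 Luminescence was read after 30 min at room temperature with luciferase reagent. Before that, 3T3Gli1-Luc cells (NIH/3T3 clone, stable Gli1-Luc reporter; 2,000/well) were exposed to compounds for 24 hr at 37C, 5% CO2, compounds being added 4 hr post-plating.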
# [7] = qHTS assay to identify small molecule antagonists of the sonic hedgehog signaling (Shh) pathway (AID 1259369; calls by dose curve; further: nearly all actives have a fitted effect of over 45% in size; further: potency means the concentration at half of the fitted maximal effect)
# Method in brief: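 Antagonist mode: compound added to 3T3 Gli1-Luc cells followed by conditioned-medium stimulation, 24 h at 37 C, 5% CO2. Inhibition taken as loss of Gli1-driven luciferase luminescence.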
# [8] = qHTS assay to identify small molecule agonists of the androgen receptor (AR) signaling pathway in the presence of an antagonist - cell viability counter screen (AID 1259379);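 further: MDA-kb2 human breast cancer cells carrying an MMTV luciferase reporter; series mostly up to about 92 µM; nearly all actives have a fitted effect of over 25% in size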
# Method in brief: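 Cytotoxicity counter-screen run in the same wells as the nilutamide-challenged (3.0 µM final) AR agonist assay in MDA-kb2 cells. Compounds tested at 15 concentrations for 16 h, 37 °C without CO2; CellTiter-Fluor fluorescence read.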
# [9] = qHTS assay to identify small molecule agonists of the estrogen receptor beta (ER-beta) signaling pathway - cell viability counter screen (AID 1259380); further: nearly all actives have a fitted effect of over 30% in size; further: potency means the concentration at half of the fitted maximal effect
# Method in brief: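 Cell viability counter screen: CellTiter-Glo luminescence (30 min, room temperature) measured in the same wells as the beta-lactamase readout, after 16 hr compound exposure at 37C of ER-beta-bla HEK293T cells in 2% charcoal-stripped FBS medium.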
# [10] = qHTS assay to identify small molecule antagonists of the estrogen receptor beta (ER-beta) signaling pathway - cell viability counter screen (AID 1259382); further: nearly all actives have a fitted effect of over 55% in size; further: potency means the concentration at half of the fitted maximal effect
# Method in brief: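 Cytotoxicity was measured in the same wells by CellTiter-Glo luminescence after 30 min at room temperature. Cells were ER-beta-bla HEK293T in charcoal-stripped serum, given compound together with 1 nM E2 and incubated 16 h at 37C.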
# [11] = biological target: Estrogen receptor (Homo sapiens) (UniProt P03372); assay: qHTS assay to identify small molecule agonists of the estrogen receptor alpha (ER-alpha) signaling pathway in the presence of an antagonist (AID 1259383; calls by dose curve; further: top concentration of the series differs between compounds; nearly all actives have a fitted effect of over 15% in size)
# Method in brief: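 Agonist-mode confirmation run in the presence of 10.0nM (final) ICI-182,780 antagonist. The reporter was ERE-driven luciferase in VM7Luc4E2 cells, grown in charcoal-stripped serum. Cells were exposed to 15-concentration compound series for 22hr, then ONE-Glo luminescence was read.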
# [12] = qHTS assay to identify small molecule agonists or antagonists of the thyroid stimulating hormone receptor (TSHR) signaling pathway - wild type cell line counter screen (AID 1259384; calls by dose curve)
# Method in brief: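 Counter screen in untransfected Hek293: compounds (15-point titration, triplicate) plus phosphodiesterase inhibitor Ro20-1724 added after 18 h plating; 30 min RT. Intracellular cAMP via competitive d2/cryptate immunoassay, 1 h incubation.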
# [13] = biological target: Thyrotropin receptor (Homo sapiens) (UniProt P16473); assay: qHTS assay to identify small molecule antagonists of the thyroid stimulating hormone receptor (TSHR) signaling pathway (AID 1259385; calls by dose curve; further: nearly all actives have a fitted effect of over 20% in size)
# Sequence of Thyrotropin receptor (Homo sapiens) (P16473 whole entry, looked up): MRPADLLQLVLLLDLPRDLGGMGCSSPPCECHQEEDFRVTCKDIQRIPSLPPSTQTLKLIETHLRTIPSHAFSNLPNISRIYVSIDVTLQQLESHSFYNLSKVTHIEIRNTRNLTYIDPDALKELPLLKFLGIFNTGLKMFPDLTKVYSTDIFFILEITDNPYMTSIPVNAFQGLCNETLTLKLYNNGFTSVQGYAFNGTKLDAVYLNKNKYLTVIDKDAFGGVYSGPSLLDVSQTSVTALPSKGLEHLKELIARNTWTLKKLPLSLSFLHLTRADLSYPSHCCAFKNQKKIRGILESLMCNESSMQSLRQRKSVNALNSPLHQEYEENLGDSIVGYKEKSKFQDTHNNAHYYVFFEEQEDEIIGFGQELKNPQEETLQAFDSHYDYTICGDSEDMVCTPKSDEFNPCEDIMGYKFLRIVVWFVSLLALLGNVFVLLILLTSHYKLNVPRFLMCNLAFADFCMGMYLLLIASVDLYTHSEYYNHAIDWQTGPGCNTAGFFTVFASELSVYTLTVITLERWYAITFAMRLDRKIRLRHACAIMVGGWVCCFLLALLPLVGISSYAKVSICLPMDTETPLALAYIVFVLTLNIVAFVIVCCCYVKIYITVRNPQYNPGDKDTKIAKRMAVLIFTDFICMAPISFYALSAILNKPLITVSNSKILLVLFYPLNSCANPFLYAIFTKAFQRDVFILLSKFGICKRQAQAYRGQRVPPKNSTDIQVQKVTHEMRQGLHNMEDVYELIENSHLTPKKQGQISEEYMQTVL
# Method in brief: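 Antagonist mode: compound-treated TSHR-expressing HEK293 cells were stimulated with 1.5 ng/mL TSH (final) in presence of Ro20-1724 for 30 min at RT. HTRF cAMP detection after 1 h; each compound tested at 15 concentrations, triplicate.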
# [14] = qHTS assay to identify small molecule agonists of the estrogen receptor alpha (ER-alpha) signaling pathway in the presence of an antagonist - cell viability counter screen (AID 1259386); further: series mostly up to about 92 µM; nearly all actives have a fitted effect of over 30% in size
# Method in brief: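 Compounds tested at 15 concentrations for 22 h at 37C alongside 10.0nM (final) ICI-182,780 antagonist, in VM7Luc4E2 cells grown in phenol red-free, charcoal-stripped medium. Viability read by CellTiter-Fluor fluorescence after 1 h reagent incubation.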
# [15] = biological target: Androgen receptor (Homo sapiens) (UniProt P10275); assay: qHTS assay to identify small molecule antagonists of the androgen receptor (AR) signaling pathway using the MDA cell line in the presence of 0.5 nM R1881 (AID 1259243); further: nearly all actives have a fitted effect of over 50% in size; further: potency means the concentration at half of the fitted maximal effect
# Sequence of Androgen receptor (Homo sapiens) (P10275 whole entry, looked up): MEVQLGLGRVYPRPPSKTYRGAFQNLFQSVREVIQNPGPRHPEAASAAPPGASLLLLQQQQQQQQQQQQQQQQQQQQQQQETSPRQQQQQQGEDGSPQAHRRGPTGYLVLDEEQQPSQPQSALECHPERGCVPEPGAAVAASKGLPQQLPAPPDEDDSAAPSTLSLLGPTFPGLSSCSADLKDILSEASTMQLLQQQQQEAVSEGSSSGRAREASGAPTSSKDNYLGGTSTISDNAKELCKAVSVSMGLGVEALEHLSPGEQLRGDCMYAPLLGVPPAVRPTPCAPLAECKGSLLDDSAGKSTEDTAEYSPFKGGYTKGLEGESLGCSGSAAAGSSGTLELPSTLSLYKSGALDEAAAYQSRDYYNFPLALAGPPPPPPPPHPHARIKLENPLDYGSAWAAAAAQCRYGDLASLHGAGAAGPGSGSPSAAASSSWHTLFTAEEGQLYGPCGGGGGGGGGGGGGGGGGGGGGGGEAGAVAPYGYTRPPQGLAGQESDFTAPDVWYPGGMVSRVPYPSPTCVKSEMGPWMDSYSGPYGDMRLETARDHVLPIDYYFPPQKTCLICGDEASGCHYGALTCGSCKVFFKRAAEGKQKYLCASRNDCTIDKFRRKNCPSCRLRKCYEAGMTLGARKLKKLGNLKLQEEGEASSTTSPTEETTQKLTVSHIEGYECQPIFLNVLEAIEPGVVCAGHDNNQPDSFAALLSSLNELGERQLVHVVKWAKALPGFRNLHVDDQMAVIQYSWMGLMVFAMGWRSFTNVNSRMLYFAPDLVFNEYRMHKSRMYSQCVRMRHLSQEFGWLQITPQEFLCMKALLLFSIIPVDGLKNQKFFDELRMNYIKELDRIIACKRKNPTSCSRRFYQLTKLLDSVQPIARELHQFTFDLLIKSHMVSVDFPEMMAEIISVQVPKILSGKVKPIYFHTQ
# Method in brief: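 Luminescent reporter readout (ONE-Glo, 30 min, room temperature) after 16 hr co-treatment of MDA-kb2 cells with test compounds and 0.5 nM R1881 final, at 37C without CO2. The MMTV-driven luciferase responds to both AR and GR.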
# [16] = qHTS assay to identify small molecule HDAC inhibitors - cell viability counter screen (AID 1259365); further: series mostly up to about 92 µM; nearly all actives have a fitted effect of over 50% in size
# Method in brief: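 After overnight seeding at 1,500 cells per well, wild-type HCT-116 cultures took up compounds in DMSO for 2hr at 37 C. Viable cell content came from luminescence with CellTiter-Glo.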
# [17] = qHTS assay to identify small molecule antagonists of the sonic hedgehog signaling (Shh) pathway - cell viability counter screen (AID 1259367); further: nearly all actives have a fitted effect of over 55% in size; further: potency means the concentration at half of the fitted maximal effect
# Method in brief: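 Viability was read by CellTiter-Fluor fluorescence in the same wells, reagent added 23 hr into compound treatment and incubated 1 hr at 37C. The 3T3 Gli1-Luc reporter cells (2,000/well) received conditioned medium after compound and ran 24 hr.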
# [18] = biological target: Androgen receptor (Homo sapiens) (UniProt P10275); assay: qHTS assay to identify small molecule agonists of the androgen receptor (AR) signaling pathway in the presence of an antagonist (AID 1259381; calls by dose curve; further: nearly all actives have a fitted effect of over 15% in size)
# Method in brief: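 Agonist-mode confirmation run against 3.0 uM final nilutamide: compounds titrated at 15 concentrations onto MDA-kb2 MMTV-luciferase reporter cells. Luminescence measured with ONE-Glo following 16 hr incubation, 37C, 0% CO2.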
SMILES,Potency [1],Potency [2],Potency [3],Potency [4],Potency [5],outcome [6],Potency [7],Potency [8],Potency [9],Potency [10],Potency [11],Potency [12],Potency [13],Potency [14],Potency [15],Potency [16],Potency [17],Potency [18]
CC12CCC(CC1)C(C)(C)O2,inactive,inactive,inactive,inactive,inactive,inactive,inactive,inactive,inactive,inactive,inactive,inactive,inactive,inactive,–,–,–,–
COc1cccc(O)c1O,inactive,inactive,–,inactive,63.5 µM (active),inactive,8.97 µM (active),–,56.6 µM (active),inactive,inactive,–,–,–,inactive,inactive,56.6 µM (active),inactive
CCCCCCc1ccc(O)cc1O,inactive,–,inactive,inactive,48.7 µM (active) and 61.1 µM (active) and inactive,inactive,43.4 µM (active),inactive,48.7 µM (active) and 48.6 µM (active),48.7 µM (active) and inactive,–,inactive,inactive,inactive,43.4 µM (active) and 48.6 µM (active) and 23.7 µM (active),inactive,61.1 µM (active) and inactive,inactive
